# Of roughly 7,900 targets only a part is listed; those with a hit were picked by preference. About 0.6% of all pairs of compound and target were hits.
# Compound: CC1=C(C=C(C=C1)NC(=O)C2=CC(=CC=C2)C(C)(C)C#N)NC3=CC4=C(C=C3)N=CN(C4=O)C
# Test: log2 fold change, soluble protein after heating vs DMSO (PISA); higher = thermal stabilisation; K562 cells, 10 uM, 30 min; active = over 0.2 and 3.5 SD of the protein, either way, in both replicates (recomputed)
# Method in brief: (§1)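 K562 cells at 2×10^6 cells/mL were given 10 μM compound for 30 min. Aliquots then went through 3 min of heating across 48°C-58°C, were pooled, and were extracted in PBS with 0.5% NP-40 at 4°C, and the supernatant after 21,000xg for 90 min was quantified by TMTpro 16plex LC-MS/MS with channel sums equalised. Thermal stability relative to control samples, from duplicates, is given as log2 fold change.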
# UniProt P01130, sequence (P01130 whole entry, looked up): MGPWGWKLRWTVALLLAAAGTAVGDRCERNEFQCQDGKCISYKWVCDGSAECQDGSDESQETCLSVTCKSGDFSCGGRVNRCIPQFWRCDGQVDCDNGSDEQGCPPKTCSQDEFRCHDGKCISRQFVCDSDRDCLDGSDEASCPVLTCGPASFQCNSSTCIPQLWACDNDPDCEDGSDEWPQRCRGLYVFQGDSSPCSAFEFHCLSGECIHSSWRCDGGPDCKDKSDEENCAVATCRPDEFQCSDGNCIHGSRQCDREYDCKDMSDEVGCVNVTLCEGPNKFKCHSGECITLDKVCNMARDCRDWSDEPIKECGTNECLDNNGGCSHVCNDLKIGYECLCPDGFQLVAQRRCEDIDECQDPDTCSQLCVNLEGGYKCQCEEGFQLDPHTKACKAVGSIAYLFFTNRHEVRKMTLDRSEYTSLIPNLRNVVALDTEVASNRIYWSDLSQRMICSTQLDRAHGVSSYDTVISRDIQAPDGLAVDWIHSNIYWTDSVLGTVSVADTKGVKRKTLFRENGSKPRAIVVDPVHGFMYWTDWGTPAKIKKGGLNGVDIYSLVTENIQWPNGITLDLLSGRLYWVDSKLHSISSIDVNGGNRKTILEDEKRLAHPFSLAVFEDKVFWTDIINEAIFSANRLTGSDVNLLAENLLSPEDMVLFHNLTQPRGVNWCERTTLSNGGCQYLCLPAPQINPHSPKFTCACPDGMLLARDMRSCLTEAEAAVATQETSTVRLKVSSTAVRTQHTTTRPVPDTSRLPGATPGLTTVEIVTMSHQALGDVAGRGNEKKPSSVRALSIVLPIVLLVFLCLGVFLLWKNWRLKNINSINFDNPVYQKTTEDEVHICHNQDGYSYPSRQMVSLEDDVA
# UniProt Q9Y2X0, sequence (Q9Y2X0 whole entry, looked up): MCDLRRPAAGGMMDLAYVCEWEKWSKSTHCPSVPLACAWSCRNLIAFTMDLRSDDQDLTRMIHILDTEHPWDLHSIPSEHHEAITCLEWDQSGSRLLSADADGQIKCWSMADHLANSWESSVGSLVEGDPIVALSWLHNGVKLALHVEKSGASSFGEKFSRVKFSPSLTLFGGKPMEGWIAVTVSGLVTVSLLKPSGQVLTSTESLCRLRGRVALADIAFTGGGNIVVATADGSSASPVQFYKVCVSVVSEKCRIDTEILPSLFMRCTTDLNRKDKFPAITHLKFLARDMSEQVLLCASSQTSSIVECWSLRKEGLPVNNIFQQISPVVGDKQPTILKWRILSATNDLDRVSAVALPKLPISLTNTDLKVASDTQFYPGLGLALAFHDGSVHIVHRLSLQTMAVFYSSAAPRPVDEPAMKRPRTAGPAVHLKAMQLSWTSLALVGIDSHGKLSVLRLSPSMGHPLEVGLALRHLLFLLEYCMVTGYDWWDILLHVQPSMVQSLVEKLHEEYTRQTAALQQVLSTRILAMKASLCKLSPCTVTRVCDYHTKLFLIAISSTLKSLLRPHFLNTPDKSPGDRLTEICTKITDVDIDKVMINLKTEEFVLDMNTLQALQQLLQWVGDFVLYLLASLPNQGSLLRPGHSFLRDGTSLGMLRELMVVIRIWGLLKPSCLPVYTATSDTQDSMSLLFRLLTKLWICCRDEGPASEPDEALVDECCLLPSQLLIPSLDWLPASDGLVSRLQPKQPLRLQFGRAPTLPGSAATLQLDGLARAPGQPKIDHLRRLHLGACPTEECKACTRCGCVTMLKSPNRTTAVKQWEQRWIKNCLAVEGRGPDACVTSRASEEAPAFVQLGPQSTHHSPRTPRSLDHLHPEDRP
# UniProt Q96PC5, sequence (Q96PC5 whole entry, looked up): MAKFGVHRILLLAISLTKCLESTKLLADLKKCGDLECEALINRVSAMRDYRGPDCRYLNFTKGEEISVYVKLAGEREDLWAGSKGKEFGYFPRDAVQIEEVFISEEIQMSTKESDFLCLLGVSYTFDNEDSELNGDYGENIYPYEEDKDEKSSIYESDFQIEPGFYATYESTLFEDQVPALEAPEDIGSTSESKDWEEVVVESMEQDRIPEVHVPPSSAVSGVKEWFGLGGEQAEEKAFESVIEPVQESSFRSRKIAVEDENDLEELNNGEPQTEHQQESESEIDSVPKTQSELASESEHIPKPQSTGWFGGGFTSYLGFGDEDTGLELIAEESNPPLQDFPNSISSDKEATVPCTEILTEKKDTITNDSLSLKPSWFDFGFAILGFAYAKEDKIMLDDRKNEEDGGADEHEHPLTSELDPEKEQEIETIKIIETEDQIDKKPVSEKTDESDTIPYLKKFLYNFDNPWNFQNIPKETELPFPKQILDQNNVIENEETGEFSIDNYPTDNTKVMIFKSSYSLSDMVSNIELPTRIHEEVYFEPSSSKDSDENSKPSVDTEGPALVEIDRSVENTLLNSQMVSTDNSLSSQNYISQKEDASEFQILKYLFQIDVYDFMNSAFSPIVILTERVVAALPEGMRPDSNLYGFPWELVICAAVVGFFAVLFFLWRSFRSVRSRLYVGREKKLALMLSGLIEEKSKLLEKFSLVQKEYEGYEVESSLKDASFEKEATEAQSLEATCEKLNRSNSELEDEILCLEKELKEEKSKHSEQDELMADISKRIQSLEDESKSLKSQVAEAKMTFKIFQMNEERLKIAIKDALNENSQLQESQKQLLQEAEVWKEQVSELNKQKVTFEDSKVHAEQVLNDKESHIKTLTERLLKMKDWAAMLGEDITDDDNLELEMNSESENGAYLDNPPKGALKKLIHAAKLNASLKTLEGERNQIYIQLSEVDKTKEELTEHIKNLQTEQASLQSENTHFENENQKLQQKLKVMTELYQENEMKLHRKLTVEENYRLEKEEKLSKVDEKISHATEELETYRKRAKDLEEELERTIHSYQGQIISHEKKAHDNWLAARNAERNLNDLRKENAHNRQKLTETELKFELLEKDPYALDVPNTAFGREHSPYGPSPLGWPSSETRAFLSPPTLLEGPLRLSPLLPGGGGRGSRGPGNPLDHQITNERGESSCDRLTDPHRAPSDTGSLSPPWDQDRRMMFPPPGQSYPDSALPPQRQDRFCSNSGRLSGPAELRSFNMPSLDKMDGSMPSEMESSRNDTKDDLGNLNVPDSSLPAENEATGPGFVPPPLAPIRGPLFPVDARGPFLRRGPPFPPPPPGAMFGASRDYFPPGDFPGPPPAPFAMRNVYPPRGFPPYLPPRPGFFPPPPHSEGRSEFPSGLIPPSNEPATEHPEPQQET
# UniProt P01116, sequence (P01116 whole entry, looked up): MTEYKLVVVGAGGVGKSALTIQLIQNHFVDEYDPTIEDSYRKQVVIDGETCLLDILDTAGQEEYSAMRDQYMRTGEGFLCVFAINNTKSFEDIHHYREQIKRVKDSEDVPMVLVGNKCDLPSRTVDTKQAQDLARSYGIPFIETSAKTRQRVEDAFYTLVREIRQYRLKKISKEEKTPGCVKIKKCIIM
# UniProt Q8IWB1, sequence (Q8IWB1 whole entry, looked up): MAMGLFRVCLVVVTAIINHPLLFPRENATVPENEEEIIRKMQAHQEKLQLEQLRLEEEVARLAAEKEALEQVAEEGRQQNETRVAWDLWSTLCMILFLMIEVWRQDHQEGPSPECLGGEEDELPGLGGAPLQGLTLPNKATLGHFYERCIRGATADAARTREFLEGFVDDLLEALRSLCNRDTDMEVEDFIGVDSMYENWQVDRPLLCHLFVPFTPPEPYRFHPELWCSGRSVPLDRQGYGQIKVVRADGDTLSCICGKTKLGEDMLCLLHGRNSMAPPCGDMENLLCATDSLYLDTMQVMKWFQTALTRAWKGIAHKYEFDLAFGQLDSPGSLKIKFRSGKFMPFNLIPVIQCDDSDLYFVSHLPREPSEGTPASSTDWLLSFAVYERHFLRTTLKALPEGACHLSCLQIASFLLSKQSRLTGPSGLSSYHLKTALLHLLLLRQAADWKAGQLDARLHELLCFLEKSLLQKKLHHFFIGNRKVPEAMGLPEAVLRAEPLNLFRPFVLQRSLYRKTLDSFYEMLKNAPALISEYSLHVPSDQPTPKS
# UniProt Q68DH5, sequence (Q68DH5 whole entry, looked up): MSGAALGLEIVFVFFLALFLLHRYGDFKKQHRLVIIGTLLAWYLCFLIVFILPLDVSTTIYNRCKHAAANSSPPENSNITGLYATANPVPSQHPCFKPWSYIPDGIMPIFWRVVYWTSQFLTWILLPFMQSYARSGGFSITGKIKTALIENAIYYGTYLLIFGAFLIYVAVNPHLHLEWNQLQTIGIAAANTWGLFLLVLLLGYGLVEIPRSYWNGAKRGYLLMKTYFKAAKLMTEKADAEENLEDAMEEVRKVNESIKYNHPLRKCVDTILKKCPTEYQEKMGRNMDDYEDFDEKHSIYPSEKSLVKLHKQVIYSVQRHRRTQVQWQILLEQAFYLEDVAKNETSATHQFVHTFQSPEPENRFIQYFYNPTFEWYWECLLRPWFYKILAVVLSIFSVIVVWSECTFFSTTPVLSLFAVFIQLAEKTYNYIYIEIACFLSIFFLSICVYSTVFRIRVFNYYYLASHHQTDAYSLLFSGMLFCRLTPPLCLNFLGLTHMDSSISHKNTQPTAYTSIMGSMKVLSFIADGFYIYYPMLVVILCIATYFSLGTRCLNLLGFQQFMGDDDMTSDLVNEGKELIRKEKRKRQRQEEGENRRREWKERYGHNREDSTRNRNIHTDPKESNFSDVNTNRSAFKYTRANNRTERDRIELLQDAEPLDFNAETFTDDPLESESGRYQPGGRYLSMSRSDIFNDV
# UniProt Q12905, sequence (Q12905 whole entry, looked up): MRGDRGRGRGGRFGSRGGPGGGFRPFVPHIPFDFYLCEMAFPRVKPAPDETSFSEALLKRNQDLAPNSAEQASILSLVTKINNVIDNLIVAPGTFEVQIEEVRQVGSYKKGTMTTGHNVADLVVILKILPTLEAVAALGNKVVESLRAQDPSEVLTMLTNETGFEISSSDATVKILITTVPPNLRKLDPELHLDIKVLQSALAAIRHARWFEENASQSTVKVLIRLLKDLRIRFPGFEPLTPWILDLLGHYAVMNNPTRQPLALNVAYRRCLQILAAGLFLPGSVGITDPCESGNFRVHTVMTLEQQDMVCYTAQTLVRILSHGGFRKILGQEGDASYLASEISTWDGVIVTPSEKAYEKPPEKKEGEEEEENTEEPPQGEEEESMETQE
row,Target,log2 fold change
1,LTV1 (UniProt Q96GA3),0.044 (inactive)
2,LEMD3 (UniProt Q9Y2U8),-0.066 (inactive)
3,LMNA (UniProt P02545),-0.023 (inactive)
4,MDC1 (UniProt Q14676),-0.019 (inactive)
5,MED16 (UniProt Q9Y2X0),-0.025 (inactive)
6,ILF2 (UniProt Q12905),0.036 (inactive)
7,ITIH4 (UniProt Q14624),-0.14 (inactive)
8,ITPRIP (UniProt Q8IWB1),-0.044 (inactive)
9,KIF13A isoform 4 (UniProt Q9H1H9),0.035 (inactive)
10,LYN (UniProt P07948),0.195 (inactive)
11,IGFBP4 (UniProt P22692),0.044 (inactive)
12,MAP2K2 (UniProt P36507),-0.018 (inactive)
13,KRAS isoform 2 (UniProt P01116),-0.034 (inactive)
14,LMBRD2 (UniProt Q68DH5),-0.038 (inactive)
15,LDAH isoform 2 (UniProt Q9H6V9),-0.026 (inactive)
16,LMNB2 (UniProt Q03252),-0.022 (inactive)
17,IMMT isoform 2 (UniProt Q16891),0.053 (inactive)
18,ILKAP (UniProt Q9H0C8),-0.026 (inactive)
19,KEL (UniProt P23276),-0.004 (inactive)
20,LTO1 (UniProt Q8WV07),0.021 (inactive)

row,Target,log2 fold change
1,KLC2 (UniProt Q9H0B6),0.025 (inactive)
2,MAPK8 isoform 3 (UniProt P45983),-0.038 (inactive)
3,KMT5A (UniProt Q9NQR1),0.07 (inactive)
4,KCTD10 (UniProt Q9H3F6),-0.055 (inactive)
5,MED17 (UniProt Q9NVC6),0.042 (inactive)
6,LPCAT3 (UniProt Q6P1A2),0.289 (active)
7,MEPCE (UniProt Q7L2J0),0.077 (inactive)
8,LDLR (UniProt P01130),-0.063 (inactive)
9,ILF3 isoform 7 (UniProt Q12906),0.028 (inactive)
10,MICU2 (UniProt Q8IYU8),0.022 (inactive)
11,MAN2B2 (UniProt Q9Y2E5),0.017 (inactive)
12,LARP7 isoform 3 (UniProt Q4G0J3),-0.011 (inactive)
13,IKZF1 (UniProt Q13422),0.144 (inactive)
14,MFGE8 (UniProt Q08431),0.034 (inactive)
15,MAGEA9 (UniProt P43362),-0.033 (inactive)
16,MAPRE3 (UniProt Q9UPY8),0 (inactive)
17,MAP4 (UniProt E7EVA0),0 (inactive)
18,MDN1 (UniProt Q9NU22),-0.023 (inactive)
19,MIA2 (UniProt Q96PC5),0.009 (inactive)

# Compound: CC1=C(C=C(C=C1)NC(=O)C2=CC(=CC=C2)N(C)C)NC(=O)C3=CC=C(C=C3)O
# Test: as above
# Method in brief: as §1
row,Target,log2 fold change
1,LTV1 (UniProt Q96GA3),-0.04 (inactive)
2,LEMD3 (UniProt Q9Y2U8),-0.071 (inactive)
3,LMNA (UniProt P02545),0.095 (inactive)
4,MDC1 (UniProt Q14676),-0.037 (inactive)
5,MED16 (UniProt Q9Y2X0),-0.044 (inactive)
6,ILF2 (UniProt Q12905),-0.032 (inactive)
7,ITIH4 (UniProt Q14624),0.166 (inactive)
8,ITPRIP (UniProt Q8IWB1),0.007 (inactive)
9,LYN (UniProt P07948),-0.053 (inactive)
10,IGFBP4 (UniProt P22692),0.207 (inactive)
11,MAP2K2 (UniProt P36507),0.013 (inactive)
12,KRAS isoform 2 (UniProt P01116),0.046 (inactive)
13,LMBRD2 (UniProt Q68DH5),0.016 (inactive)
14,LDAH isoform 2 (UniProt Q9H6V9),-0.008 (inactive)
15,LMNB2 (UniProt Q03252),0.015 (inactive)
16,IMMT isoform 2 (UniProt Q16891),0.074 (inactive)
17,ILKAP (UniProt Q9H0C8),-0.117 (inactive)
18,KEL (UniProt P23276),-0.061 (inactive)
19,LTO1 (UniProt Q8WV07),-0.042 (inactive)

row,Target,log2 fold change
1,KLC2 (UniProt Q9H0B6),-0.055 (inactive)
2,MAPK8 isoform 3 (UniProt P45983),-0.026 (inactive)
3,KCTD10 (UniProt Q9H3F6),0.022 (inactive)
4,MED17 (UniProt Q9NVC6),-0.03 (inactive)
5,LPCAT3 (UniProt Q6P1A2),-0.029 (inactive)
6,MEPCE (UniProt Q7L2J0),0.025 (inactive)
7,LDLR (UniProt P01130),0.006 (inactive)
8,ILF3 isoform 7 (UniProt Q12906),-0.068 (inactive)
9,MICU2 (UniProt Q8IYU8),0.067 (inactive)
10,MAN2B2 (UniProt Q9Y2E5),0.049 (inactive)
11,LARP7 isoform 3 (UniProt Q4G0J3),0.054 (inactive)
12,IKZF1 (UniProt Q13422),0.036 (inactive)
13,MFGE8 (UniProt Q08431),-0.027 (inactive)
14,MAGEA9 (UniProt P43362),0.05 (inactive)
15,MAPRE3 (UniProt Q9UPY8),-0.002 (inactive)
16,MAP4 (UniProt E7EVA0),0.008 (inactive)
17,MDN1 (UniProt Q9NU22),-0.021 (inactive)
18,MIA2 (UniProt Q96PC5),-0.012 (inactive)

# Source: the supplement of paper PMC10849652
